Source: PubChem (National Center for Advancing Translational Sciences (NCATS))
In the library only some 12% were active in any assay of this set; here they are far more common.
Sfp PPTase inh – qHTS Assay for Inhibitors of Bacillus subtilis Sfp phosphopantetheinyl transferase (PPTase). 4'-phosphopantetheinyl transferase ffp (Bacillus subtilis), Q9F4F7. Biochemical Sfp PPTase activity, qHTS. Potency, µM, usual class: inhibitors. AID 1490, 2009. actives 3.5% (n = 310,000);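 further: the enzyme is Sfp with the accession as filed and its product quenches rhodamine fluorescence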
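Compounds were incubated with enzyme (final 15 nM) for 15 min at room temperature before substrate addition started the reaction. Fluorescence at 525 nm excitation, 598 nm emission was recorded immediately and after 30 minutes.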
JMJD2A Tudor – qHTS Assay for Inhibitors of JMJD2A-Tudor Domain; Lysine-specific demethylase 4A (Homo sapiens), O75164; AlphaScreen JMJD2A-Tudor / H3K4me3 peptide binding; Potency, µM (series often up to 114 µM), most hits filed as inhibitors; actives 4.4% (n = 390,000); AID 504339, 2011; further: nearly all actives have a fitted effect of over 50% in size
BAZ2B inh – qHTS Assay for Inhibitors of BAZ2B; actives 4.4% (n = 360,000); AID 504333, 2011; Bromodomain adjacent to zinc finger domain protein 2B (Homo sapiens), Q9UIF8; AlphaScreen BAZ2B-H3K14Ac peptide displacement; Potency, µM (highest dose often 114 µM), hits mostly inhibitors; further: nearly all actives have a fitted effect of over 60% in size
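Inhibition is scored as reduced AlphaScreen emission. The BAZ2B/b-H3(5-23)K14Ac complex (50 nM each) in PBS pH 7.4, 0.01% Tween-20 meets compound (up to 110 uM) for 30 min at RT before bead addition.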
HP1b binding inh – HTS for Inhibitors of HP1-beta Chromodomain Interactions with Methylated Histone Tails; Potency, µM (highest dose often 114 µM), actives largely listed as inhibitors; actives 0.56% (n = 390,000); AID 540317, 2011; AlphaScreen HP1-beta / biotin-H3K9me3 peptide binding; Chromobox protein homolog 1 (Homo sapiens), P83916; further: nearly all actives have a fitted effect of over 70% in size
Target sequence (P83916 whole entry, looked up): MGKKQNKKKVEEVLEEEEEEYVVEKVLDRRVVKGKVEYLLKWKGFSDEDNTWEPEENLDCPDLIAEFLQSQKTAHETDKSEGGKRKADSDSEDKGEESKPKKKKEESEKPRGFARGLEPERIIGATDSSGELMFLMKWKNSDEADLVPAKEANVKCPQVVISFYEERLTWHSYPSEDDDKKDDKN
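HP1-beta protein (50 nM final) preincubated 30 min at room temperature with biotinylated H3(1-18)K9me3 peptide (50 nM) in PBS pH 7.4, 0.01% Tween-20, then compound added for 30 min. AlphaScreen streptavidin donor/nickel chelate acceptor beads (10 ug/mL final), 30 min dark, luminescence read.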
G9a block – qHTS Assay for Inhibitors of Histone Lysine Methyltransferase G9a | Histone-lysine N-methyltransferase EHMT2 (Homo sapiens), Q96KQ7 | G9a H3K9 monomethylation, AlphaScreen, 2 h | Potency, µM (highest dose often 102 µM), most hits filed as inhibitors | actives 8.8% (n = 350,000); further: nearly all actives have a fitted effect of over 75% in size
Target sequence (Q96KQ7 913-1193 limits assumed): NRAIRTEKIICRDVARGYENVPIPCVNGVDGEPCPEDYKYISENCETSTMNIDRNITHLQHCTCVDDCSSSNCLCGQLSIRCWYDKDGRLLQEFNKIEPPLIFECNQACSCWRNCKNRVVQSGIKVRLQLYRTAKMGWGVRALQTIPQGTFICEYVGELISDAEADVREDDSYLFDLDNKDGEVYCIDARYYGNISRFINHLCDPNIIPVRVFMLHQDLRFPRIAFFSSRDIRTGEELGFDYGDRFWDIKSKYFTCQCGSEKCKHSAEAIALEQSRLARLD
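G9a (20 nM) preincubated 15 min RT with compounds, then 500 nM biotinylated H3K9 peptide and 20 uM SAM added; 2 h RT reaction. Monomethyl-H3K9 product detected by AlphaScreen with anti-H3K9me1 antibody, streptavidin donor and anti-rabbit IgG acceptor beads.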
Numbers stand for hits; [ ] = another dose, or the depositor's remark. The call rests on the fitted dose curve; in most records, active means well fitted curve in the direction sought with a large enough effect; inconclusive means small, poorly fitted or top-dose-only effect, or another doubt; inactive means no such curve, though single readings can be large; an effect the other way counts as inactive or inconclusive.

Results for CCN(CC)CCN(C(=O)c1cc2ccccc2cc1OC)c1nc2ccc(OC)cc2s1 ?
Sfp PPTase inh: 50µM; JMJD2A Tudor: inconclusive; BAZ2B inh: inconclusive; HP1b binding inh: inactive; G9a block: 45µM

What do the screens show for `CCc1ccc(NC(=O)c2ccc(NC(=O)C3CCCO3)cc2)cc1` (centres undefined)?
Sfp PPTase inh: inactive; JMJD2A Tudor: inactive; BAZ2B inh: inactive; HP1b binding inh: inactive; G9a block: inactive

What do the screens show for `COCCCNCCOCCOc1ccc(Cl)cc1C(C)(C)C`?
Sfp PPTase inh: inactive; JMJD2A Tudor: 20µM; BAZ2B inh: inconclusive; HP1b binding inh: inactive; G9a block: 8.9µM

What do the screens show for `Nc1n[nH]c(-c2ccccc2[N+](=O)[O-])n1`?
Sfp PPTase inh: inactive; JMJD2A Tudor: inactive; BAZ2B inh: inactive; HP1b binding inh: inactive; G9a block: inactive

Results for Cc1ccc(NC(=O)CCS(=O)(=O)c2ccc(Br)cc2)nc1 ?
Sfp PPTase inh: inactive; JMJD2A Tudor: 20µM; BAZ2B inh: inactive; HP1b binding inh: inactive; G9a block: inactive

Results for COc1ccc(N2CCN(C(=O)NCc3ccc(C)cc3)CC2)cc1 ?
Sfp PPTase inh: inactive; JMJD2A Tudor: inactive; BAZ2B inh: inactive; HP1b binding inh: inactive; G9a block: 39.8µM

How did CC(C)Cn1c(-c2ccco2)csc1=Nc1cccnc1 do in these assays?
Sfp PPTase inh: inconclusive; JMJD2A Tudor: inactive; BAZ2B inh: 31.6µM; HP1b binding inh: inactive; G9a block: 44.7µM

How did O=C(N/N=C/c1ccccn1)c1ccncc1 do in these assays?
Sfp PPTase inh: 20µM; JMJD2A Tudor: inconclusive; BAZ2B inh: 16µM; HP1b binding inh: inactive; G9a block: inconclusive

How did COc1cc2c(cc1OC)CN(Cc1cc(=O)oc3cc(C)c(Cl)cc13)CC2 do in these assays?
Sfp PPTase inh: inactive; JMJD2A Tudor: inactive; BAZ2B inh: inactive; HP1b binding inh: inactive; G9a block: 10µM

What do the screens show for `COc1ccc(N2CCN(C(=O)CSc3nc4[nH]ncc4c(=O)n3-c3ccc(Br)cc3)CC2)cc1`?
Sfp PPTase inh: inactive; JMJD2A Tudor: inconclusive; BAZ2B inh: inactive; HP1b binding inh: inactive; G9a block: inactive

How did COc1cc(-c2nc3sccn3c2Nc2c(C)cccc2C)ccc1O do in these assays?
JMJD2A Tudor: 56.2µM; BAZ2B inh: inactive; HP1b binding inh: inconclusive; G9a block: inactive

Results for C#C[C@]1(OC(C)=O)CC[C@H]2[C@@H]3CCC4=C/C(=N/O)CC[C@@H]4[C@H]3CC[C@@]21CC ?
Sfp PPTase inh: 79µM; G9a block: inactive[12.7 µM]

What do the screens show for `COc1ccccc1NC(=O)CCn1nc(-c2ccccc2)c2ccccc2c1=O`?
JMJD2A Tudor: inactive; BAZ2B inh: inactive; HP1b binding inh: inactive; G9a block: inactive

What do the screens show for `COc1cc2c(cc1OC)CN(Cc1ccc(C)cc1)CC2`?
Sfp PPTase inh: inactive; JMJD2A Tudor: inactive; BAZ2B inh: inactive; HP1b binding inh: inactive

How did CNC(=O)N1CCN(C(=O)NC)CC1 do in these assays?
Sfp PPTase inh: inactive; JMJD2A Tudor: inactive; BAZ2B inh: inactive; HP1b binding inh: inactive; G9a block: inactive

What do the screens show for `O=C(NCCN1CCOCC1)c1ccc(CSc2nc3ccncc3n2Cc2ccc(F)cc2)cc1`?
Sfp PPTase inh: inactive; JMJD2A Tudor: inactive; BAZ2B inh: inactive; HP1b binding inh: inactive; G9a block: inactive

How did O=C(COC(=O)CCc1nc2ccccc2s1)Nc1nc(-c2ccccc2)cs1 do in these assays?
Sfp PPTase inh: inactive; JMJD2A Tudor: inactive; BAZ2B inh: inactive; HP1b binding inh: inactive; G9a block: inactive

What do the screens show for `CC(COc1ccccc1)NC(C)C(O)c1ccc(O)cc1` (centres undefined)?
Sfp PPTase inh: inactive; JMJD2A Tudor: inactive; BAZ2B inh: inactive; HP1b binding inh: inactive; G9a block: inactive

What do the screens show for `Clc1cc(Br)ccc1OCCCNCc1ccccc1`?
Sfp PPTase inh: inactive; JMJD2A Tudor: 2.8µM; BAZ2B inh: inconclusive; HP1b binding inh: inconclusive; G9a block: 7.1µM

What do the screens show for `O=C(NC1CCCCC1)c1nn2c(C(F)(F)F)cc(-c3ccco3)nc2c1Br`?
Sfp PPTase inh: 50µM; JMJD2A Tudor: inactive; BAZ2B inh: inactive; HP1b binding inh: inactive; G9a block: inconclusive

How did Cc1ccc(C)c(N=Nc2ccc(O)c3ncccc23)c1 do in these assays?
Sfp PPTase inh: inactive; JMJD2A Tudor: 8.9µM; BAZ2B inh: 20µM; HP1b binding inh: inconclusive; G9a block: 11µM

Results for CC(=O)Cc1nsc(NC(=O)c2ccc(COc3ccccc3)o2)n1 ?
Sfp PPTase inh: inactive; JMJD2A Tudor: inactive; BAZ2B inh: inactive; HP1b binding inh: inactive; G9a block: inconclusive

How did COc1ccc(S(=O)(=O)N2CCN(c3nc(C)cc(C)n3)CC2)cc1 do in these assays?
Sfp PPTase inh: inactive; JMJD2A Tudor: inactive; BAZ2B inh: inactive; HP1b binding inh: inactive; G9a block: inactive[2.33 µM]

How did O=C(Cc1ccccc1)Nc1nc(-c2cccs2)cs1 do in these assays?
Sfp PPTase inh: inactive; JMJD2A Tudor: inactive; BAZ2B inh: inactive; HP1b binding inh: inactive; G9a block: inconclusive

How did CCCn1cnc2cc(NCc3ccccc3O)ccc21 do in these assays?
Sfp PPTase inh: inactive; JMJD2A Tudor: inactive; BAZ2B inh: inactive; HP1b binding inh: inactive; G9a block: 40µM

What do the screens show for `CC(=O)c1sc(N/N=C2\CC3CC2C(C)C3(C)C)nc1C` (centres undefined)?
Sfp PPTase inh: 35µM; JMJD2A Tudor: inconclusive; BAZ2B inh: inconclusive; HP1b binding inh: inactive; G9a block: 40µM

Results for O=C(NCC(c1cccnc1)N1CCN(c2ccc(F)cc2)CC1)c1ccccc1 (centres undefined) ?
Sfp PPTase inh: inactive; JMJD2A Tudor: inactive; BAZ2B inh: inactive; HP1b binding inh: inactive; G9a block: inactive

Results for O=C(Nc1ccc(N2CCN(c3ccc(F)cc3)CC2)c(C(=O)O)c1)c1ccccc1F ?
JMJD2A Tudor: inconclusive; BAZ2B inh: inactive; HP1b binding inh: inactive; G9a block: inactive

What do the screens show for `COc1ccccc1C1CCN(c2cc(O)ccc2[N+](=O)[O-])CC1`?
Sfp PPTase inh: inactive; JMJD2A Tudor: 50µM; BAZ2B inh: 25µM; HP1b binding inh: inconclusive

What do the screens show for `O=C(C1=C(O)C(=O)N(CCN2CCOCC2)C1c1ccncc1)c1ccco1` (centres undefined)?
Sfp PPTase inh: inactive; JMJD2A Tudor: inactive; BAZ2B inh: inactive; HP1b binding inh: inactive; G9a block: inconclusive

What do the screens show for `O=C(NC(=S)Nc1ccc(CN2CCOCC2)cc1)c1ccc2c(c1)OCCO2`?
Sfp PPTase inh: inconclusive; JMJD2A Tudor: inconclusive; BAZ2B inh: inconclusive; HP1b binding inh: inconclusive; G9a block: 45µM

Results for CC(=O)c1ccccc1Oc1cc(NN2CCCCC2)c([N+](=O)[O-])cc1[N+](=O)[O-] ?
Sfp PPTase inh: inactive; JMJD2A Tudor: inconclusive; BAZ2B inh: 32µM; HP1b binding inh: inactive; G9a block: 28µM
